Compound activity deposited in PubChem BioAssay by several laboratories.
TIM10 inh: TIM10 yeast growth inhibition. S. cerevisiae TIM10 strain growth, BacTiter-Glo luminescence, 24 h. 330,000 compounds, 1.4% hits. inhibition, % at 10 µM;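 active = inhibition of 40% or more at the single tested concentration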;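 also: wild-type TIM10 isogenic control strain grown at permissive 25 °C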
V-ATPase pHluor: yeast V-ATPase proton transport regulation by pHLuorin; 350,000 compounds, 0.37% hits; response, % at 10 µM; S. cerevisiae, pHLuorin cytosolic pH fluorescence; in the data active = response mostly above about 7.3%, no sharp cut-off; inactive = mostly below about 5.4%; also: actives read high
tim10-1 inh: inhibits growth of tim10-1 mutant yeast; inhibition, % at 20 µM; AID 463190; 330,000 compounds, 2.2% hits; S. cerevisiae tim10-1 ts strain growth, BacTiter-Glo, 24 h;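 active = inhibition of at least 40%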;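 also: mutant grown at 25 °C; 0% = DMSO wells with yeast and 100% = wells holding no yeast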
NLRP3 yeast inh: blocks the NALP3 inflammasome reconstituted in yeast; inhibition, % at 10 µM; 330,000 compounds, 0.39% hits; Yeast reconstituted NLRP3/ASC/caspase-1, beta-gal luminescence, 24 h;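 active = inhibition of 50% or more; inactive = inhibition below 50%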;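 also: plate controls were induced DMSO wells for no effect and uninduced yeast grown without galactose for full effect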
tim23-1 inh: inhibits growth of tim23-1 mutant yeast; S. cerevisiae tim23-1 growth, BacTiter-Glo luminescence, 24 h; inhibition, % at 20 µM; 330,000 compounds, 1.3% hits; AID 463212;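 active = growth inhibition of the mutant yeast at or above 50%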;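 also: temperature-sensitive mutant grown at 25 °C; plate controls were DMSO-treated mutant yeast for no effect and medium wells lacking yeast for full effect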
NALP1 yeast inh: NALP1 inhibition | S. cerevisiae NALP1/ASC/caspase-1 growth, X-gal OD620, 72 h | 280,000 compounds, 0.61% hits | inhibition, % at 10 µM; in the data active = inhibition mostly above about 24%, no sharp cut-off; inactive = mostly below about 32%
tim10-1 conf: tim10-1 yeast growth inhibition, confirmed; shares compounds with tim10-1 inh; S. cerevisiae tim10-1 ts strain growth, BacTiter-Glo, 24 h; inhibition, % at 20 µM; 7,400 compounds, 56% hits;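 active = inhibition of yeast growth at or above a set limit in either of two repeat tests at 20 µM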;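 also: tim10-1 mutant grown at permissive 25 °C to find synthetic lethal compounds; 0% = DMSO yeast wells and 100% = medium wells without yeast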
tim10 confirm: confirmation of TIM10 yeast growth inhibitors. shares compounds with TIM10 inh. S. cerevisiae tim10 strain growth, BacTiter-Glo luminescence, 24 h. inhibition, % at 10 µM. 4,600 compounds, 63% hits. AID 463215;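 active = inhibition of yeast growth at or above a set limit in either of two replicates at 10 µM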;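 also: this counterscreen used the strain with wild-type TIM10; 0% = yeast with DMSO and 100% = medium wells lacking yeast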
* = called active by the depositor. Most compounds without a hit are left out; they make up all but 4.2% or so of the library.

How did Cn1nc(C(=O)Nc2cccc(S(=O)(=O)N3CCCC3)c2)c2ccccc2c1=O do in these assays?
TIM10 inh: 10; V-ATPase pHluor: -2; tim10-1 inh: 8; NLRP3 yeast inh: 7; tim23-1 inh: 32

What do the screens show for `COc1cccc(N2CCN(C3CC(=O)N(c4ccc(Cl)c(Cl)c4)C3=O)CC2)c1` (centres undefined)?
TIM10 inh: 41*; V-ATPase pHluor: 3; tim10-1 inh: 55*; NLRP3 yeast inh: -10; tim23-1 inh: 4; NALP1 yeast inh: 13; tim10-1 conf: 31*; tim10 confirm: 40*

What do the screens show for `Fc1ccc2c(c1)C(c1ccc(N3CCOCC3)cc1)=NNC(c1cccs1)=N2`?
TIM10 inh: 55*; V-ATPase pHluor: 1; tim10-1 inh: 42*; NLRP3 yeast inh: 35; tim23-1 inh: 37; NALP1 yeast inh: 34; tim10-1 conf: 28; tim10 confirm: 36*

Results for C/C(=N\NC(=S)NCc1ccccc1)c1ccc2c(c1)OCCO2 ?
TIM10 inh: 46*; V-ATPase pHluor: 0; tim10-1 inh: 43*; NLRP3 yeast inh: 6; tim23-1 inh: 49; NALP1 yeast inh: 7; tim10-1 conf: 49*; tim10 confirm: 39*

Results for COc1cc(NC(=O)CCCN2C(=O)NC(C)(C)C2=O)cc(OC)c1 ?
TIM10 inh: -4; V-ATPase pHluor: 1; tim10-1 inh: 5; NLRP3 yeast inh: 9; tim23-1 inh: 4

How did O=[N+]([O-])c1ccc(S(=O)(=O)c2ccccc2)nc1 do in these assays?
TIM10 inh: 60*; V-ATPase pHluor: 3; tim10-1 inh: 64*; NLRP3 yeast inh: -32; tim23-1 inh: 47; NALP1 yeast inh: 21; tim10-1 conf: 58*; tim10 confirm: 52*

What do the screens show for `O=c1oc(-c2ccccc2)cc(Cl)c1Cl`?
TIM10 inh: 76*; V-ATPase pHluor: -34; tim10-1 inh: 81*; NLRP3 yeast inh: 11; tim23-1 inh: 22; NALP1 yeast inh: 4; tim10-1 conf: 86*; tim10 confirm: 78*

How did O=C(NCCCN1CCOCC1)c1c(F)c(F)c(F)c(F)c1F do in these assays?
TIM10 inh: 7; V-ATPase pHluor: 0; tim10-1 inh: -23; NLRP3 yeast inh: 14; tim23-1 inh: -25; NALP1 yeast inh: 18

What do the screens show for `CCOC(=O)/C(=C/c1c(C)n(C)c2ccc([N+](=O)[O-])cc12)C(C)=O`?
TIM10 inh: 54*; V-ATPase pHluor: -2; tim10-1 inh: 58*; NLRP3 yeast inh: 17; tim23-1 inh: 49; NALP1 yeast inh: 21; tim10-1 conf: 37*; tim10 confirm: 40*

Results for CN1c2ccccc2Oc2nnc(N3CCN(Cc4ccccc4)CC3)cc21 ?
TIM10 inh: 75*; V-ATPase pHluor: -1; tim10-1 inh: 41*; NLRP3 yeast inh: 21; tim23-1 inh: 47; NALP1 yeast inh: -8; tim10-1 conf: 54*; tim10 confirm: 44*

Results for COC(=O)C(=C/C(C)=C/c1cccs1)C(=O)OC ?
TIM10 inh: 43*; V-ATPase pHluor: 1; tim10-1 inh: 44*; NLRP3 yeast inh: 48; tim23-1 inh: 38; NALP1 yeast inh: 1; tim10-1 conf: 28; tim10 confirm: 43*

What do the screens show for `Cc1ccc(C(c2nnnn2CCc2ccccc2)N2CCC(C)CC2)cc1` (centres undefined)?
TIM10 inh: 47*; V-ATPase pHluor: 0; tim10-1 inh: 45*; NLRP3 yeast inh: 9; tim23-1 inh: 44; NALP1 yeast inh: -38; tim10-1 conf: 36*; tim10 confirm: -4

Results for C=CCn1c(=NC(=O)CC)n(C)c2ccccc21 ?
TIM10 inh: -15; V-ATPase pHluor: 11; tim10-1 inh: -13; NLRP3 yeast inh: 5; tim23-1 inh: 12; NALP1 yeast inh: 25

What do the screens show for `O=C(Nc1ccc(F)cc1)c1cccc2c1C(=O)N(CC1CCCO1)C2` (centres undefined)?
TIM10 inh: 7; V-ATPase pHluor: -2; tim10-1 inh: 18; NLRP3 yeast inh: 27; tim23-1 inh: 16; NALP1 yeast inh: -6
